# aSyn yeast inh = rescues yeast growth from alpha-synuclein toxicity | Yeast expressing alpha-synuclein, growth rescue, BacTiter-Glo, 24 h | Potency, µM (highest dose often 46.1 µM), without a hit: top-dose growth rescue (activation), most hits filed as activators | 370,000 tested, 0.14% active; further: % of control where 0% means no effect; nearly all actives have a fitted effect of over 65% in size
#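 Galactose-induced alpha-syn yeast (OD600=0.02, raffinose-pregrown) + pinned cpd, 24 hr, 30 deg C; growth by BacTiter-Glo luminescence. Growth restoration scores as activation.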
# TDP-43 yeast inh = TDP-43 toxicity inhibition in yeast. 410,000 tested, 1.8% active. Potency, µM (highest dose often 46.1 µM), inactives show at the highest dose growth rescue (activation), usual class: activators. TDP-43 expressing yeast growth rescue, BacTiter-Glo, 24 h; further: % of control where 0% means no effect; nearly all actives have a fitted effect of over 50% in size
#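 Yeast cells expressing TDP-43 under galactose induction are exposed to compounds for 24 hr at 30 deg C. BacTiter-Glo luminescence measures growth, so protective compounds score as activators.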
# Mito fusion act = inhibitors of mitochondrial division or activators of mitochondrial fusion | AID 485298 | S. cerevisiae fusion-defective mutant growth rescue, CellTiterGlo 48 h | Potency, µM (series often up to 46.1 µM), for inactives: top-dose growth rescue (activation), actives largely listed as activators | 320,000 tested, 0.23% active; further: % of control where 0% means no effect; nearly all actives have a fitted effect of over 45% in size
#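 Temperature-sensitive fusion-defective S. cerevisiae (e.g. fzo1-1, mgm1-5) were grown with compound in YPEG medium (3% ethanol, 3% glycerol) for 48 hours at 37C. Growth rescue was measured as viability by CellTiterGlo luminescence after 10 minutes at ambient.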
# Abeta yeast res = compounds reversing amyloid beta toxicity in yeast; AID 1347071; 410,000 tested, 0.063% active; Potency, µM (highest dose often 46.1 µM), most hits filed as activators; yeast expressing A-beta42, growth rescue, OD600, 48 h; response scale: 0% DMSO, 100% iron-clioquinol control; further: nearly all actives have a fitted effect of over 55% in size
#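 Yeast growth medium received pinned compounds, then yeast cells expressing toxic A-beta were added; plates incubated at 30 C for 48 hr. Growth read as absorbance at 600 nm, normalized to DMSO and equimolar FeCl3 plus clioquinol controls.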
# FUS suppressor = rescues growth of FUS-expressing yeast | S. cerevisiae FUS-expressing, growth rescue, OD600, 24 h | Potency, µM (highest dose often 76.6 µM), hits mostly activators | 390,000 tested, 0.24% active | AID 1347120;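 further: plate controls were DMSO vehicle for no effect and reference control for full effect; nearly all actives have a fitted effect of over 55% in size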
#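 Yeast expressing FUS under galactose induction, OD 0.005 in 2% galactose medium; compounds in a dilution series, 24 h at 30C. Growth rescue by absorbance at 600 nm; CP55940 positive control, DMSO negative.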
# Starred values were filed as active, the others as inactive; i = inactive; ? = inconclusive; . = no result shown; ! = not active in a repeat; [ ] = dose if it differs, or a comment. Shown are actives, neighbours in structure and some others; about 2.2% of the full set was active somewhere. The call rests on the fitted dose curve; in most records, active means well fitted curve in the direction sought with a large enough effect; inconclusive means small, poorly fitted or top-dose-only effect, or another doubt; inactive means no such curve, though single readings can be large; an effect the other way counts as inactive or inconclusive. Potency means the concentration at half of the fitted maximal effect.
SMILES,aSyn yeast inh,TDP-43 yeast inh,Mito fusion act,Abeta yeast res,FUS suppressor
O=C(NC1CC2CCCC(C1)N2S(=O)(=O)c1ccccc1)c1ccco1 (stereo not given),3.0%,0.0%,2.5%,i,i
Cc1ccc(CNC(=O)c2sc3ncnc(N(C)C4CCCCC4)c3c2C)cc1,.,?,.,i,i
Cc1ccc(S(=O)(=O)N(C)CC(=O)O/N=C(\N)c2cccnc2)cc1,1.5%,13.4%,.,i,.
ClC(Cl)(Cl)c1nc2ccccc2n2nncc12,-20.7%,-2.7%,12.6µM*,i,i
Cc1cccc(NC(=O)CN2C(=O)N/C(=C/c3cc(C)n(C(C)C)c3C)C2=O)c1,21.2%,-9.0%,-4.0%,i,20µM*
CC(NC(=O)OCc1ccccc1)C(=O)Oc1cc2oc(=O)cc(-c3ccccc3)c2cc1Cl (stereo not given),3.3%,6.31µM*,8.9%,i,i
CC(=O)Nc1ccc(/C=C/C(=O)c2ccc3c(c2)OCCO3)cc1,1.2%,17.7%,-2.4%,i,i
CC(=O)c1ccc(NC(=S)N2CCC(Cc3ccccc3)CC2)cc1,15.1%,25.1µM*,5.1%,?,i
C(=N\Nc1nc(-c2cccnc2)nc2ccccc12)/c1ccccc1,-7.2%,12.5%,-6.1%,i,i
O=C(COc1ccccc1F)Nc1ccc(Cl)c(-c2nc3ccccc3[nH]2)c1,.,35.5µM*,.,i,?
CC(=O)c1sc(N/N=C\c2cccc(Br)c2)nc1C,-11.2%,17.8µM*,?,i,?
CCOC(=O)c1cccc(NC(=O)C2CCN(S(=O)(=O)c3c(C)noc3/C=C/c3ccc(C)cc3)CC2)c1,.,5.7%,.,i,i
COc1ccc(Cn2ccc3ccc(-c4ccc5ccn(Cc6ccccc6)c5c4)cc32)cc1,.,.,.,.,i
S=C(Nc1ccc(Cl)cc1)c1nc2ccccc2[nH]1,-32.3%,?,13.2%,i,.
Cc1nc(Nc2ccccc2)sc1C(=O)c1ccc(F)cc1,-0.4%,22.4µM*,-101.9%,i,i
O=S(=O)(NCc1ccco1)c1cnc(Cl)c(Br)c1,?,14.1µM*,9.2%,i,.
Cc1sc2ncnc(NCc3cccs3)c2c1C,-0.6%,17.8µM*,-11.6%,i,i
O=c1nc2c(O)cccn2c2c1c(=O)[nH]c1ccccc12,-5.3%,5.4%,-3.0%,i,i
Cc1ccccc1C(=O)Nc1ccc2nc(N3CCCCC3)cc(C)c2c1,.,15.7%,.,i,i
COCCNC(=O)c1c(N)n(CCC2=CCCCC2)c2nc3ccccc3nc12,-51.7%,?,-4.5%,i,39.8µM*
O=C(CSc1nc(Nc2ccccc2)c2ccccc2n1)c1ccc(Cl)cc1,.,19.2%,.,i,i
Cc1ccc2sc(NNC(=O)C3COc4ccccc4O3)nc2c1C (stereo not given),-4.4%,7.08µM*,15.1%,i,i
O=C(Nc1ccc(C(=O)N2CCN(c3ccc(Cl)cc3)CC2)cc1)C1=CSCCO1,0.6%,-11.8%,-5.2%,i,i
COc1ccc(Nc2nc(C)c3ccccc3n2)cc1,0.7%,0.0%,1.0%,i,i
O=c1ccc2ccccc2c2ccccc12,?,3.16µM*,.,i,i
SMILES,aSyn yeast inh,TDP-43 yeast inh,Mito fusion act,Abeta yeast res,FUS suppressor
O=C(CSc1nc2ccc(Nc3nc(N4CCCC4)nc(N4CCCC4)n3)cc2s1)NCc1ccco1,-0.7%,20µM*,-2.3%,i,i
COC(=O)[C@]12C[C@H](CC(=O)NCc3cccs3)C(=O)N(Cc3cccc4ccccc34)C1=C[C@H](C(C)(C)C)O[C@@H]2C,.,.,.,.,10µM*
CCOC(=O)c1cc(-c2ccc(OC)cc2)n(CCC(=O)NCCc2ccccc2)c1C,.,31.6µM*,.,i,?
COc1ccc(OC)c(S(=O)(=O)N2CCN(Cc3nc4ccc(C)cc4o3)CC2)c1,.,?,.,i,i
COC(=O)C1=NN(C(=O)c2ccccc2)C(O)(c2ccc([N+](=O)[O-])cc2)C1 (stereo not given),1.0%,-17.3%,-0.3%,i,i
O=C(CCc1nnc2ccc(NCc3ccco3)nn12)N1CCN(c2ccc(F)cc2)CC1,-3.0%,-1.0%,-5.4%,i,i
COc1ccc(-n2nc(C(=O)NCCc3ccc(Cl)cc3)c3c4ccccc4n(C)c3c2=O)cc1,.,11.7%,.,i,i
COc1cccc(C2c3[nH]c4ccccc4c3C[C@H]3C(=O)N(C4CC4)CC(=O)N23)c1 (stereo not given in full),0.3%,21.2%,-9.7%,i,i
Cn1c(SCc2ccccc2Cl)nnc1-c1cnccn1,-0.9%,11.2µM*,4.3%,i,i
Cc1cccc(-n2nnnc2SCC(=O)NCC2CCCO2)c1 (stereo not given),-5.1%,-19.9%,17.8µM*,i,i
Fc1ccc(C2=CC(c3ccc(F)cc3)n3c(nc4ccccc43)N2)cc1 (stereo not given),.,22.4µM*,.,i,i
Cc1ccccc1-c1nnc(C2CCN(S(=O)(=O)c3ccc(Cl)cc3)CC2)o1,.,13.3%[9.22 µM],.,i,i
CCc1ccc(NC(=O)c2cc(C)nn2-c2ccccc2)cc1,-0.7%,15.8µM*,-18.4%,i,i
CCOC(=O)c1ccc(Oc2nc(N(C)C)nc(N(C)C)n2)cc1,3.3%,18.8%,6.4%,i,i
CCOC(=O)c1cc(-c2ccccc2C)n(CC2CC(c3cccc([N+](=O)[O-])c3)=NO2)n1 (stereo not given),6.8%,20µM*,?,i,i
Cc1c(C(=O)NCCSCc2ccc(F)cc2)cnn1-c1ccc(Cl)cc1,11.2%,12.6µM*,-7.2%,i,i
COc1ccc2[nH]c3c(Cl)ncnc3c2c1,26.6%,12.6µM*,-18.3%,i,.
COc1ccccc1C(C)Nc1ccc(S(=O)(=O)N2CCN(C)CC2)cc1[N+](=O)[O-] (stereo not given),8.1%,11.2%,-4.0%,i,i
Cc1cc(NC(=O)c2ccc3sc([C@@H]4O[C@H](CO)[C@H](O)[C@H](O)[C@H]4O)nc3c2)n(C)n1,-0.1%,0.0%,.,i,i
Cc1ccc(C)c(S(=O)(=O)N2CCCN(C)CC2)c1,-1.0%,-24.3%,1.4%,i,i
CCc1ccc(NC(=O)c2nc(S(=O)(=O)Cc3ccccc3)ncc2Cl)cc1,.,.,-54.6%,.,.
CCCn1c(-c2cccc(Br)c2)nc2ccccc21,.,25.8%,.,i,i
COc1ccc(-c2nn(C)c3sc(C(=O)N4CCOCC4)cc23)cc1OC,1.2%,12.5%,10.5%,i,i
FC(F)(F)c1cccc(NC(=S)NCC2COc3ccccc3O2)c1 (stereo not given),-28.8%,35.5µM*,-11.6%,i,i
